High-throughput results deposited in PubChem by National Center for Advancing Translational Sciences (NCATS).
NS1 function inh – blocks influenza NS1 protein function | Potency, µM (series often up to 46.1 µM), for inactives: at the top dose activity, positive = more growth | hit rate 0.4% among 270,000 | AID 2326; calls by dose curve; note: potency is the fitted concentration of half-maximal effect; actives are rising curves; nearly all actives have a fitted effect of over 50% in size
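In this qHTS, NS1 from influenza A is expressed in budding yeast, where it slows growth. Cells are switched from glucose to 2% galactose medium (pH 6.0, -URA), treated with compound, and growth recovery is read at OD600.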
Cycloheximide cs – counter-screen hit for Shiga toxin inhibitors, cycloheximide; cell reporter, cycloheximide protein synthesis inhibition counterscreen; max response, %; hit rate 12% among 300,000; AID 2314; in the data active = max response mostly above about 13%, no sharp cut-off; inactive = mostly below about 14%; note: read at 38.3 µM for the half of the compounds with a filed dose; 0% is about no effect
Shiga inhibitor – Shiga toxin inhibition; Vero cells, Shiga toxin protein synthesis inhibition reporter; inhibition, % at 38.7 µM; hit rate 9.2% among 290,000; in the data active = inhibition mostly above about 28%, no sharp cut-off; inactive = mostly below about 43%; note: 0% is about no effect
Pf growth 96h – P. falciparum growth inhibition at 96 hour, primary screen for plastid delayed-death inhibitors. hit rate 6.9% among 320,000. Potency, µM (top dose mostly 28.7 µM), inactives show top-dose activity change, negative = inhibition, usual class: inhibitors. P. falciparum luciferase reporter growth, 96 h; note: potency is the fitted concentration of half-maximal effect; % is set by controls: 0 for no effect and ±100 for the full control effect
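P. falciparum expressing integrated firefly luciferase grown in erythrocytes (2% hematocrit, 0.05% parasitemia final) with compounds for 96 hours at 37 C, 5% CO2. Growth inhibition read as loss of luminescence after adding luciferase detection reagent.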
Pf growth 48h – P. falciparum growth inhibition at 48 hours (one generation). hit rate 5.9% among 310,000. Potency, µM (series often up to 28.7 µM), for the others: at the top dose activity change, negative = inhibition, actives largely listed as inhibitors. P. falciparum luciferase growth in erythrocytes, 48 h; note: potency is the fitted concentration of half-maximal effect; % is set by controls: 0 for no effect and ±100 for the full control effect
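In quantitative HTS format, infected erythrocytes bearing luciferase-reporter parasites were treated for a single generation at 37 C. Luminescence after adding detection reagent served as the growth measure.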
* hit, by the source's call; ? = inconclusive; . = not tested or not shown; + = active, no number; [ ] = remark or other dose. This is a sample that favours compounds with a hit; in the whole collection about 21% have one here. Unless noted, calls come from the whole dose curve; as a rule, active = well fitted inhibition curve with a large enough effect; inconclusive = small, poorly fitted or top-dose-only effect, or another doubt; inactive = no such curve, though single readings can be large or run the other way.

SMILES	NS1 function inh	Cycloheximide cs	Shiga inhibitor	Pf growth 96h	Pf growth 48h
CCCN1CCC(=O)N(C(CSc2ccc(Br)cc2)Cc2ccccc2)CC1 (stereo unspecified)	.	-4.6	-9.7	.	.
CCOC(=O)N1CCC(NC(=O)CSCc2nc(-c3cccc(OC)c3)oc2C)CC1	-7.7%	-3.3	0.8	?	-21.6%
CC(Sc1nc(-c2ccccc2)cc(C(F)(F)F)n1)C(=O)N1CCCC1 (stereo unspecified)	3.5%	-6.4	-13.0	?	2.8%
O=C(NC(=S)Nc1ccc(N2CCOCC2)cc1)c1cccc([N+](=O)[O-])c1	15.0%	-0.8	-3.4	130.0%	19.8%
COc1cc(/C=N/Nc2ccc(C(=O)O)cc2)cc(OC)c1OC	10.0%	45.0*	57.6*	148.8%	131.6%
O=[N+]([O-])c1ccc(S(=O)(=O)NCCS(=O)(=O)N2CCN(c3ccccc3)CC2)cc1	6.4%	8.4	-8.7	6.2%	?
CN(CCc1ccccc1)C1CCCN(C(=O)Cn2cccn2)C1 (stereo unspecified)	-0.3%	1.7	-7.4	10.0%	11.9%
COc1ccccc1NC(=O)c1ccc(Br)o1	-36.4%	13.7*	31.3	-6.8%	17.6%
Cc1ccc(CN(C)C2CCN(C)CC2)cc1	14.7%	-0.5	15.0	?	12.2%
COc1cccc(CNC(=O)CCCN2C(=O)C(c3ccccc3)Oc3cccnc32)c1OC (stereo unspecified)	-8.7%	28.9	-9.3	?	?
CC1CCCN(CCOc2cccc(Oc3ccccc3)c2)C1 (stereo unspecified)	-38.4%	-4.1	.	3.8%	?
Cc1ccccc1N1CCN(C2CCCN(C(=O)c3cc[n+]([O-])cc3)C2)CC1 (stereo unspecified)	3.0%	1.2	-5.3	?	-1.2%
COc1ccc(-c2cn3ccccc3n2)cc1	-3.3%	31.5*	45.7	-9.7%	115.1%
O=C(Oc1cccnc1)c1ccccc1[N+](=O)[O-]	-6.8%	-1.2	-15.3	?	2.2%
Cc1cc(O)c(/C=N/Nc2ccccc2)c(=O)o1	-5.9%	19.8*	-0.4	16.5%	-21.0%
Cc1nc(-c2ccc(NS(C)(=O)=O)cc2)cs1	5.2%	14.3	31.5	.	11.6%
Cc1ccc(C(=O)COC(=O)CCC(=O)Nc2cccc(Cl)c2)cc1[N+](=O)[O-]	1.3%	0.9	1.8	12.4%	32.7%
COc1ccc(C(=O)Nc2ccncc2)cc1[N+](=O)[O-]	25.4%	4.6	7.4	41.2%	8.28µM*
CCCCNC(=O)CSc1nnc(-c2cccc(S(=O)(=O)N3CCOCC3)c2)o1	.	.	.	?	13.1µM*
O=c1c(Br)c(NCc2ccccc2)cnn1-c1ccc(F)cc1	-6.1%	26.3*	39.8*	11.9%	21.3%
Cc1ccc(C(=O)C=CNNC(=O)c2ccccc2)cc1	-4.8%	33.2*	44.3*	?	-1.6%
COc1ccc(CCNC(=O)c2ccc3nc[nH]c3c2)cc1	7.6%	-3.1	-23.8	26.6%	3.5%
O=C(CSc1nccn1-c1ccccc1)c1ccc(Br)cc1	12.9%	15.7*	39.2*	29.6%	-2.2%
OB(O)O	.	.	.	-3.5%	4.5%
O=C(NCc1ccccc1C(F)(F)F)C12CN(Cc3ccccc3)CC1C(c1ccc([N+](=O)[O-])cc1)=NO2 (stereo unspecified)	?	18.2*	40.6	?	3.29µM*
SMILES	NS1 function inh	Cycloheximide cs	Shiga inhibitor	Pf growth 96h	Pf growth 48h
Cc1ccc2nc(SCC(=O)N3CCCC3)[nH]c2c1	-11.2%	22.5*	92.1	5.9%	150.0%
c1ccc(-c2ncc(-c3ccn[nH]3)s2)cc1	.	45.8*	92.8*	475.0%	334.4%
O=C(c1nc2ccccc2[nH]1)c1ccccc1[N+](=O)[O-]	0.3%	32.1*	72.8*	59.3%	145.5%
C=CCOc1c(/C=N\NC(N)=O)cccc1OC	0.4%	1.0	-3.0	30.2%	?
Cn1cc(Cl)c(C(=O)NC2CCCCCC2)n1	0.8%	13.6*	23.1*	.	26.8%
CC(C)(C)OC(=O)NCCCC[C@H](NC(=O)c1nc[nH]c1C(=O)NC(c1ccccc1)c1ccccc1)C(=O)OC(C)(C)C	?	2.8	-4.5	2.08µM*	3.7µM*
CCCCn1c(=O)n(CC(=O)Nc2ccc(C)c(Cl)c2)c(=O)c2c1ncn2Cc1ccco1	-33.9%	-3.2	17.8	4.65µM*	11.7µM*
O=[N+]([O-])c1cccc(/C=N/n2c(-c3cccnc3)n[nH]c2=S)c1	?	-5.4	-11.9	39.1%	13.3%
O=C(CNc1ccccc1)N/N=C/c1c(O)ccc2ccccc12	3.4%	14.2	-4.4	407.2%	?
CC(Oc1ccc(Br)cc1)c1nc2c3ccccc3nc(=S)n2[nH]1 (stereo unspecified)	.	17.8	-6.8	?	1.47µM*
O=C(Nc1ccc(F)cc1)C1CCN(S(=O)(=O)c2ccc3[nH]c(=O)oc3c2)CC1	3.7%	0.7	-1.7	13.1µM*	9.5%
NC(c1ccccc1)c1cccnc1 (stereo unspecified)	2.0%	-2.3	-7.6	-28.1%	2.3%
CSCC[C@H](NC(=O)C1CCC(CNC(=O)[C@@H]2CCCN2C(=O)OC(C)(C)C)CC1)C(=O)O (stereo partly specified)	3.1%	8.2	-6.7	-0.1%	13.9%
COc1ccc(NC(=O)c2sc3nc(N4CCOCC4)c4c(c3c2N)CC(C)(C)OC4)cc1	1.5%	-2.0	-5.1	?	26.4%
CCC(C(=O)NCCN1CCOCC1)n1nc(C)n2c(cc3sccc32)c1=O (stereo unspecified)	-2.1%	-11.0	11.3	?	13.9%
CC[C@H](C)[C@H](NC(=O)[C@H](CCC(=O)O)NC(=O)[C@H](CO)NC(=O)[C@@H](NC(=O)[C@@H](N)CO)C(C)C)C(=O)N[C@@H](CCC(N)=O)C(=O)N[C@@H](CC(C)C)C(=O)N[C@@H](CCSC)C(=O)N[C@@H](Cc1cnc[nH]1)C(=O)N[C@@H](CC(N)=O)C(=O)N[C@@H](CC(C)C)C(=O)NCC(=O)N[C@@H](CCCCN)C(=O)N[C@@H](Cc1cnc[nH]1)C(=O)N[C@@H](CC(C)C)C(=O)N[C@@H](CC(N)=O)C(=O)N[C@@H](CO)C(=O)N[C@@H](CCSC)C(=O)N[C@@H](CCC(=O)O)C(=O)N[C@@H](CCCNC(=N)N)C(=O)N[C@H](C(=O)N[C@@H](CCC(=O)O)C(=O)N[C@@H](Cc1c[nH]c2ccccc12)C(=O)N[C@@H](CC(C)C)C(=O)N[C@@H](CCCNC(=N)N)C(=O)N[C@@H](CCCCN)C(=O)N[C@@H](CCCCN)C(=O)N[C@@H](CC(C)C)C(=O)N[C@@H](CCC(N)=O)C(=O)N[C@@H](CC(=O)O)C(=O)N[C@H](C(=O)N[C@@H](Cc1cnc[nH]1)C(=O)N[C@@H](CC(N)=O)C(=O)N[C@@H](Cc1ccccc1)C(=O)N[C@H](C(=O)N[C@@H](C)C(=O)N[C@@H](CC(C)C)C(=O)NCC(=O)O)C(C)C)C(C)C)C(C)C	.	-2.2	-7.3	.	.
O=C(COC(=O)CNC(=O)c1ccccc1)Nc1ccc(F)c([N+](=O)[O-])c1	.	1.6	16.9	-9.1%	23.4%
COC(=O)Cn1ncc(N2CC(C)OC(C)C2)c(Cl)c1=O (stereo unspecified)	8.8%	1.7	-13.8	41.9%	32.9%
CN(C(=O)C1CCCO1)c1nnc(-c2ccccn2)s1 (stereo unspecified)	-9.6%	49.9*	47.1*	-1.4%	40.1%
COc1ccc2[nH]c(C(=O)Nc3ccc(F)cc3Br)cc2c1	2.5%	14.5	15.0	0.8%	-1.3%
CSc1ccccc1NC(=O)c1ccc(N2CC3CC(C2)c2cccc(=O)n2C3)c(NC(=O)c2ccncc2)c1 (stereo unspecified)	-1.8%	-9.0	-3.2	?	9.28µM*
CCn1nc(C(=O)Nc2ccc3nc(C)sc3c2)c2ccccc2c1=O	.	18.6*	30.4	8.0%	8.3%
CC(C)(C)NC(=O)NC(=O)COC(=O)Cn1cnc2ccccc2c1=O	.	-5.4	-9.3	-3.0%	11.7µM*
O=C(Nc1nc2ccc(S(=O)(=O)N3CCCC3)cc2s1)c1ccco1	17.1%	14.8	-0.7	67.8%	23.4%
O=C(CN1C(=O)CC(c2ccccc2)S(=O)(=O)c2ccccc21)N1CCCC1 (stereo unspecified)	.	0.5	-9.0	6.6%	-13.4%
C(=N\NCc1ccccc1)/c1ccc2nccnc2c1	2.5%	37.1*	63.8*	108.8%	194.3%
CC(=O)NCc1ccc(C(=O)CCl)s1	0.0%	5.3	21.7	?	4.15µM*
COc1ccc(Nc2nc(N)nc(CSc3nnc(N)s3)n2)cc1	-7.0%	26.4*	33.7	167.0%	.
CN(CC(=O)Nc1cccc(F)c1)C(=O)/C=C/c1ccc2ccccc2n1	8.8%	0.3	3.4	0.6%	9.2%
